Only some compounds are listed: those with a hit (about 1.2% of all), similar ones and a draw of the others.
FAS-TE inh = blocks the thioesterase domain of human fatty acid synthase. P49327. recombinant FAS-TE, OMFH fluorogenic substrate, fluorescence endpoint. inhibition, % at 15 µM. 0.67% of 360,000 active. AID 602261;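 active = compounds whose normalised, plate-corrected inhibition of enzyme fluorescence in the single-dose primary screen is 50% or more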
UBC9 SUMO inh = inhibitors of human SUMOylation (UBC9) | HTRF SUMOylation assay, SAE1/SAE2 + UBC9, in vitro | AID 2006 | inhibition, % at 35 µM | 0.36% of 290,000 active | P63279; in the data active = inhibition above about 50%, passing the limit was not always enough
FAS-TE inh conf = confirmation of human fatty acid synthase thioesterase inhibitors | inhibition, % at 15 µM | recombinant FAS-TE, OMFH fluorogenic substrate, fluorescence | shares compounds with FAS-TE inh | 45% of 2,300 active;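 active = compounds inhibiting the enzyme by at least 50% at 15 µM in any one of the replicates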
Each line names hits and unclear results; the compound was inactive in the other large screens (follow-up assays come after a bar, where shown).

O=C(N/N=C/c1c(O)n(C2CCCCC2)c(=S)[nH]c1=O)c1ccccc1O	FAS-TE inh 55 (no result: UBC9 SUMO inh) | FAS-TE inh conf 42
O=[N+]([O-])c1ccc(NCc2ccc(Cl)cc2)c2ccncc12	FAS-TE inh 73 | FAS-TE inh conf 58
COC(=O)C1=C(c2ccc(OC(F)(F)F)cc2)C[C@@H]2CC[C@H]1N2C(=O)NC1CC1	none (no result: UBC9 SUMO inh)
CCOC(=O)[C@]12Cc3cc(OC)c(OC)cc3[C@H]1N(Cc1ccccc1)C(=O)c1ccccc12	none (no result: UBC9 SUMO inh)
CCOC(=O)[C@]12Cc3cc4ccccc4cc3[C@H]1N(Cc1ccccc1)C(=O)c1cc(OC)ccc12	FAS-TE inh 65 (no result: UBC9 SUMO inh) | FAS-TE inh conf inactive
COc1ccc2c(C)c(CC(=O)N3C[C@H]4C[C@@H](C3)c3cccc(=O)n3C4)c(=O)oc2c1C	none
O=C(N/N=C/c1c(O)n(C2CCCCC2)c(=S)[nH]c1=O)c1ccccc1	none
CCOC(=O)[C@]12Cc3cc4ccccc4cc3[C@H]1N(Cc1ccccc1)C(=O)c1ccccc12	FAS-TE inh 61 (no result: UBC9 SUMO inh) | FAS-TE inh conf inactive

Screening data (PubChem)
